In PubChem BioAssay (NCATS):
Inconclusive results are not listed. Calls of active or inactive are those of the source. The call rests on the fitted dose curve; in most records, active means well fitted cell-killing curve with a large enough effect; inconclusive means small, poorly fitted or top-dose-only effect, or effect the other way; inactive means no such curve, though single readings can be large or run the other way.
Potency means the concentration at half of the fitted maximal effect.

Assay: Quantitative High-Throughput drug screen in 47 multiple myeloma cell lines against the NCATS MIPE library collection: OCIMY5_PLB cell viability assay (AID 1918988); further: nearly all actives have a fitted effect of over 65% in size
Conditions: OCI-MY5 myeloma viability, ATP luminescence, 48 h; series mostly up to 45.8 µM; viability, % of control: at the top concentration
Description: PI: Beverly A. Mock Ph.D.
Laboratory of Cancer Biology and Genetics,
Center for Cancer Research, National Cancer Institute,
National Institute of Health, Bethesda, Maryland
Drug resistance and disease progression are common in multiple myeloma (MM) patients, underscoring the need for new therapeutic combinations. […] We hypothesized that effective combinations would reduce MYC expression and enhance p16 activity. […] These preclinical data identify potentially useful drug combinations for evaluation in drug-resistant MM and reveal potential mechanisms of combined drug sensitivity.
Described herein is the primary MIPE qHTS used to cherrypick compounds. Validated compounds were then further tested for potential synergistic activiy.
[1] Peat TJ, Gaikwad SM, Dubois W, Gyabaah-Kessie N, Zhang S, Gorjifard S, Phyo Z, Andres M, Hughitt VK, Simpson RM, Miller MA, Girvin AT, Taylor A, Williams D, D'Antonio N, Zhang Y, Rajagopalan A, Flietner E, Wilson K, Zhang X, Shinn P, Klumpp-Thomas C, McKnight C, Itkin Z, Chen L, Kazandijian D, Zhang J, Michalowski AM, Simmons JK, Keats J, Thomas CJ, Mock BA. Drug combinations identified by high-throughput screening promote cell cycle transition and upregulate Smad pathways in myeloma. Cancer Lett. 2023 Aug 1;568:216284. doi: 10.1016/j.canlet.2023.216284. Epub 2023 Jun 24. PMID: 37356470; PMCID: PMC10408729.
SEQUENCE No. (e.g., 1, 2, 3, etc.); […] (e.g., Cells, Incubation, Reagent, etc.); VALUE and DESCRIPTION.
1; Cells; 5 uL; white, solid bottom 1536-well Greiner assay plate.
2; Compounds; 23 nL; Kalypsis pin tool (Wako USA) equipped with a 1536-well pin head to transfer to the assay plates.
3; Incubation; 48 hours; 37C incubation.
4; Reagent;5uL; CellTiter Glo (Promega).
5; Detector; 425V; Luminescence; Viewlux PerkinElmer.
NOTES (numbers refer to Sequence numbers above)
1. The cell-based screening methods employed in this study were like those previously published. Briefly, the corresponding myeloma cell lines were screened in 1,536-well plates with 500 cells, 5-uL per well for inhibition of cell viability (assessed by measuring ATP levels with CellTiterGlo).
2. NCATS MIPE 4.0 library of approved and investigational drugs were added using the Kalypsis pin tool. Wells treated with DMSO only for 100% viability and media only for 0% viability were used as controls.
3. The assay plates were covered and incubated for 48 hours in a 37C, 5% CO2 incubator with controlled humidity.
4. After 48 hours, CellTilter-GloTM luminescent substrate mix (Promega) reagent was added to the assay plate and plates we incubated for 5 min at room temperature.
5. Signal was measured as median relative luminescence units on a ViewLux (PerkinElmer) multiplate reader.
[1] Heske CM, Davis MI, Baumgart JT, Wilson K, Gormally MV, Chen L, Zhang X, Ceribelli M, Duveau DY, Guha R, Ferrer M, Arnaldez FI, Ji J, Tran HL, Zhang Y, Mendoza A, Helman LJ, Thomas CJ. Matrix Screen Identifies Synergistic Combination of PARP Inhibitors and Nicotinamide Phosphoribosyltransferase (NAMPT) Inhibitors in Ewing Sarcoma. Clin Cancer Res. 2017 Dec 1;23(23):7301-7311. doi: 10.1158/1078-0432.CCR-17-1121. Epub 2017 Sep 12. PMID: 28899971; PMCID: PMC6636827.
In the case of S=C(NCc1ccc2c(c1)OCO2)N1CCN(c2ncnc3c2oc2ccccc23)CC1, the Potency is reported as 9.59 µM (active). In the case of CCC(C)n1ncn(-c2ccc(N3CCN(c4ccc(OC[C@H]5CO[C@](Cn6cncn6)(c6ccc(Cl)cc6Cl)O5)cc4)CC3)cc2)c1=O (stereo not given in full), the Potency is reported as 2.96 µM (active). In the case of CCN(c1ccccc1)c1cc(NC)[n+](C)c(C)n1, the Potency is reported as 20.9 µM (active). In the case of COc1ccc2nc(S(=O)Cc3ncc(C)c(OC)c3C)[nH]c2c1 (stereo not given), the “viability, % of control” value is reported as 141% (inactive). With N[C@@H]1CONC1=O the “viability, % of control” value was 144% (inactive). For COc1ccccc1[C@H](c1cccc2ccccc12)[C@@](C)(C#N)C(=O)N1CCC(c2cccc(C(F)(F)F)c2)CC1, the Potency was 4.69 µM (active). For CC(=O)NC(C)c1ccc(Oc2ccc(OC(C)C)cc2)cc1 (stereo not given), the Potency was 16.6 µM (active). With COc1ccc2c3n(c(=NC(=O)c4cccnc4)nc2c1OC)CCN3 the Potency was 3.72 µM (active). For COc1ccc(-c2ccc3c(N4CCOC[C@H]4C)nc(N4CCOC[C@H]4C)nc3n2)cc1CO, the Potency was 0.332 µM (active). With OCCn1cc(-c2cnc3nnn(Cc4ccc5ncccc5c4)c3n2)cn1 the Potency was 9.35 µM (active). In the case of CS(=O)(=O)c1cccc(CNc2nc(Nc3ccc4c(c3)CCC(=O)N4)ncc2C(F)(F)F)c1, the Potency is reported as 18.7 µM (active). With COc1c(Cl)cc2c([nH]c3cnccc32)c1NC(=O)c1cccnc1C the Potency was 9.35 µM (active). In the case of Oc1cccc(-c2nc(N3CCOCC3)c3oc4ncccc4c3n2)c1, the Potency is reported as 0.382 µM (active). For O=c1[nH]c(-c2ccc(C(F)(F)F)cc2)nc2c1CSCC2, the Potency was 5.26 µM (active). In the case of Cc1cc(C=c2sc3nc4ccccc4n3c2=O)c(C)n1-c1ccccc1, the Potency is reported as 4.69 µM (active). In the case of COc1ccccc1-c1cccc(-c2c(O)c3cc(C#N)c(Cl)cc3[nH]c2=O)c1, the “viability, % of control” value is reported as 140% [at 92.2 µM] (inactive). In the case of CC(C)C[C@H](NC(=O)[C@@H](O)[C@H](N)Cc1ccccc1)C(=O)O, the Potency is reported as 26.4 µM (active). In the case of NC(=O)c1ccc(-c2nc(-c3ccc4c(c3)OCO4)c(-c3ccccn3)[nH]2)cc1, the Potency is reported as 9.35 µM (active). In the case of CN[C@@H](C)C(=O)N[C@H]1CCCC[C@H]2CC[C@@H](C(=O)N[C@@H](c3ccccc3)c3cn(CCCCc4ccc(CCCCn5cc([C@@H](NC(=O)[C@@H]6CC[C@@H]7CCCC[C@H](NC(=O)[C@H](C)NC)C(=O)N76)c6ccccc6)nn5)cc4)nn3)N2C1=O, the Potency is reported as 16.6 µM (active). In the case of O=C(Nc1cccnc1)N1CCC(Cc2cccc(Oc3ccc(C(F)(F)F)cn3)c2)CC1, the Potency is reported as 18.7 µM (active). For COc1cc(Oc2ccnc3cc(OC)c(OC)cc23)ccc1NC(=O)NC(C)c1nccs1 (stereo not given), the Potency was 16.6 µM (active). In the case of NCCc1ccc(O)c(O)c1, the Potency is reported as 20.9 µM (active). In the case of Nc1nccc(-c2ccc3noc(-c4ccc(Cl)cc4)c3c2)n1, the Potency is reported as 18.7 µM (active). With CN(C)C(=O)c1ccc(S(=O)(=O)c2ccc(NC(=O)[C@@](C)(O)C(F)(F)F)c(Cl)c2)cc1 the Potency was 20.9 µM (active). In the case of CCCS(=O)(=O)Nc1ccc(F)c(C(=O)c2c[nH]c3ncc(Cl)cc23)c1F, the Potency is reported as 14.8 µM (active). With N#CC[C@H](C1CCCC1)n1cc(-c2ncnc3[nH]ccc23)cn1 the Potency was 20.9 µM (active). In the case of CC(C=CC1=C(C)CCCC1(C)C)=CC=CC(C)=CC(=O)O, the Potency is reported as 14.8 µM (active). In the case of Cc1cc(-c2ccc(CC(=O)Nc3ccc(-c4cccnc4)cc3)cc2)ccn1, the Potency is reported as 16.6 µM (active). In the case of C1COC(NC(C2CC2)C2CC2)=N1, the “viability, % of control” value is reported as 134% (inactive). With CC(C)(C)NCC(O)c1ccc(O)c(CO)c1 (stereo not given) the Potency was 0.0148 µM (active). In the case of CCCCCCCc1ccc(CCc2cccc(O)c2C(=O)O)cc1, the Potency is reported as 16.6 µM (active). With Cc1cccc(-c2nn(C(=S)Nc3ccccc3)cc2-c2ccnc3ccccc23)n1 the Potency was 1.48 µM (active). For Cc1csc(NC(=O)c2sc3nc4c(c(C(F)(F)F)c3c2N)CCC4)n1, the Potency was 20.9 µM (active). For Cc1c(CN2CCN(C(=O)C(C)C)CC2)sc2c(N3CCOCC3)nc(-c3cnc(N)nc3)nc12, the Potency was 0.0743 µM (active). For Oc1ccc(C2CNCCc3c2cc(O)c(O)c3Cl)cc1 (stereo not given), the Potency was 16.6 µM (active). In the case of C[C@H](NC(=O)Cc1cc(F)cc(F)c1)C(=O)N[C@@H]1C(=O)N(C)c2ccccc2-c2ccccc21, the Potency is reported as 16.6 µM (active). For CCOC(=O)N1CCC(=C2c3ccc(Cl)cc3CCc3cccnc32)CC1, the Potency was 20.9 µM (active). For CCCS(=O)(=O)Nc1ccc(F)c(C(=O)c2c[nH]c3ncc(-c4ccc(Cl)cc4)cc23)c1F, the Potency was 13.2 µM (active). For Cn1cc(-c2ccc3nnc(C(F)(F)c4ccc5ncccc5c4)n3n2)cn1, the Potency was 16.6 µM (active). With Clc1cccc(Cl)c1NC1=NCCN1 the “viability, % of control” value was 147% (inactive).
